# Measured values from PubChem BioAssay (NCI).
# The panel holds about 83,000 compounds, 20% with a hit somewhere; the sample as a whole holds those more often.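 A percent growth of 40 corresponds to 60% growth inhibition; 0 means no net growth; -100 means all cells died. Active threshold: below 10.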 Unmarked numbers belong to inactive results. Calls of active or inactive are those of the source.
# System: OVCAR-5 ovarian
# Assay: NCI-60 one-dose screen, 48 h (100 = growth as untreated, 0 = no growth, -100 = all killed)
# Conditions: 10 µM unless noted
# Description: Growth inhibition of the OVCAR-5 human tumor cell line is measured as a screen for anti-cancer activity. Cells are grown in 96 well plates and exposed to the test compound for 48 hours. Compounds are tested at a single concentration, which is 10^-5 M for most compounds. The reported endpoint is percent growth (GI% or GIPRCNT), where numbers from 0 - 100% represent growth inhibition, and numbers from -100% - 0 represent cell death. For example, a value of 40 represents 60% growth inhibition. A value of 0 means no net growth occurred over the course of the experiment. A value of -40 indicates 40% of cells at the beginning of the experiment died by the end of the experiment. A value of -100 means all cells are dead at the end of the experiment.
# NCI-60 Human Tumor Cell Lines Screen was performed using the standard one-dose NCI protocol, which is described in more detail at https://dtp.cancer.gov/discovery_development/nci-60/default.htm.
# Compounds with GIPRCNT values below 10 were considered active. Activity score was based on GIPRCNT using the following formula: […]
# Score is 0 for GIPRCNT values of 100 or above, 50 for GIPRCNT values of 0, and 100 for GIPRCNT values of -100.
row,Compound,growth
1,O=C(NCc1ccco1)C1CN(c2ccc(Cl)cc2)N(c2ccc(Cl)cc2)C1=O (stereo not given),82.2%
2,CNCCNc1nc2ccccc2c2c(=O)c3cc(OC)ccc3sc12,70.8%
3,COc1ccc(C2NCCc3c2[nH]c2ccccc32)cc1CN1CCN(c2ccc(F)cc2)CC1 (stereo not given),64.8%
4,COc1cc(/C=C2\CCC/C(=C\c3cc(CN4CCOCC4)c(O)c(OC)c3)C2=O)cc(CN2CCOCC2)c1O,34%
5,CCOc1cc2c(cc1OCC)C(c1cc(C)c(O)c(C)c1)NCC2 (stereo not given),97.6%
6,Cc1cc(Br)c(N)c(Br)c1,100%
7,CCCCCCC(O)(c1ccc(F)cc1)C(CN1CCOCC1)c1ccccc1 (stereo not given),69.8%
8,COc1ccc(C2Nc3ncnc(N)c3N=C3c4ccccc4C(=O)C32)cc1 (stereo not given),98.1%
9,CCOC(=O)C1=C(C)N=c2s/c(=C\c3cc(Cl)ccc3O)c(=O)n2C1c1ccc(OC)cc1 (stereo not given),93.1%
10,COc1cc(C(=O)Nc2ccc(-c3nc4ccccc4[nH]3)cc2)cc(OC)c1OC,83.5%
11,NCCCNc1nc2ccccc2c2c(=O)c3cc(F)ccc3sc12,26.8%
12,Cc1ccc2nc(NC(=O)CSC(=S)N3CCN(c4ccccc4)CC3)sc2c1,95.6%
13,Cc1cccc(NC(=O)c2sc3nc4c(cc3c2N)CCCC4)c1C,44.1%
14,CN1C(=O)N(C)C2(c3ccccc3)OC(=S)NC12c1ccccc1 (stereo not given),99.6%
15,O=c1oc2ccc(Cl)cc2c(=O)n1-c1ccc(I)cc1F,23.1%
16,Cc1ccc(NCCNCC(O)CO)c2c(=O)c3ccccc3sc12 (stereo not given),46.8%
17,C[C@@H](C(=O)NCCCC#Cc1cnc(Nc2ccc(C#N)cc2)nc1NC1CC1)N(C)C(=O)/C=C/CN(C)C,66.3%
18,Clc1ccc(Nc2nnc(-c3ccc4c(c3)OCO4)o2)cc1,104%
19,COC(=O)/C(CCC=C(C)C)=C1\[C@@H](OC(C)=O)C[C@@]2(C)[C@H]1C[C@@H](O)[C@H]1[C@@]3(C)CC[C@H](NCCCNCCCCNCCCN)[C@@H](C)[C@@H]3CC[C@@]12C,88.1%
20,COc1ccccc1N1C(=N)S/C(=C\c2ccc(OCc3ccccc3F)cc2)C1=O,101%

row,Compound,growth
1,COc1ccc(-c2cn[nH]c2-c2cc(OC)c(OC)c(OC)c2)cc1OCc1ccccc1,67.1%
2,O=C(/C=C/c1ccccc1)c1ccc(Nc2nc(NCCO)nc(Nc3ccc(Cl)cc3)n2)cc1,97.7%
3,NS(=O)(=O)c1ccc(CCN=C=S)cc1,85.5%
4,Cn1c(/C=C(\C#N)c2ccccc2)nc2c(N3CCOCC3)nc(Cl)nc21,-50.1% (active)
5,COc1ccc(-c2nocc2-c2cccs2)cc1,88.9%
6,C1CCN(c2nc(N3CCCCC3)nc(N3CCOCC3)n2)CC1,122%
7,Cn1c2c(c(=O)[nH]c1=O)NC1=C(C(=O)c3ccccc31)C1(C=C(O)c3ccccc31)N2 (stereo not given),111%
8,COc1cc(C2C3=C(COC3=O)N(CCO)c3cc4c(cc32)CCC4)cc(OC)c1O (stereo not given),56.6%
9,O=C(/C=C/c1ccc(C(F)(F)F)cc1)c1ccc(Nc2nc(NCCO)nc(N3CCOCC3)n2)cc1,68.6%
10,COc1ccc2c(c1)C=C1CSCC3=Cc4cc(OC)ccc4OC13O2,41.1%
11,O=C(Nc1ccc(F)cc1F)c1cc(Cl)ccc1O,15.3%
12,CSc1nc2c(c(=O)[nH]1)N=C1c3ccccc3C(=O)C1C(c1ccccc1)N2 (stereo not given),82.5%
13,COc1nc2c(c(=O)n1C)N=C1c3ccccc3C(=O)C1C(c1ccccc1)N2 (stereo not given),97.1%
14,O=C(c1nc2ccccc2[nH]1)C1C(c2ccc([N+](=O)[O-])cc2)C2CC3CCCCC3N2[C@@]12C(=O)Nc1cc(Cl)ccc12 (stereo not given in full),46.3%
15,CCOc1cc(Cl)c(C(C)NC(=O)c2cccc(OC)c2)cc1OCC (stereo not given),30.2%
16,O=C(Cc1ccccc1)NC(c1ccc(Cl)cc1)c1c(O)ccc2ccccc12 (stereo not given),45.7%
17,COC(=O)C1=Nc2ccc(F)cc2/C1=C/c1sc(=S)[nH]c1O,43.6%
18,COc1c2ccoc2c(/C=C/C=O)c2oc(-c3ccccc3)cc(=O)c12,106%
19,COc1ccc(/C=C/C(=O)c2ccc(Nc3nc(NCCO)nc(Nc4ccc(Cl)cc4)n3)cc2)cc1,95.7%
20,NCCOc1ccccc1/C=C1\c2ccccc2-c2ccc([N+](=O)[O-])cc21,22.3%
